{"source": "PubChem BioAssay", "key": {"[1]": {"assay": "drug combination growth inhibition, ovarian cancer – cell-based, oncology-focused library, rucaparib conditional, profiling panel (AID 1508598)", "conditions": "patient-derived ovarian cancer cells, CellTiter-Glo viability, 144 h, stronger effect = lower value"}, "[2]": {"biological_target": "NAD(+) hydrolase SARM1 (Homo sapiens) (UniProt Q6SZW1)", "sequence (Q6SZW1 whole entry, looked up)": "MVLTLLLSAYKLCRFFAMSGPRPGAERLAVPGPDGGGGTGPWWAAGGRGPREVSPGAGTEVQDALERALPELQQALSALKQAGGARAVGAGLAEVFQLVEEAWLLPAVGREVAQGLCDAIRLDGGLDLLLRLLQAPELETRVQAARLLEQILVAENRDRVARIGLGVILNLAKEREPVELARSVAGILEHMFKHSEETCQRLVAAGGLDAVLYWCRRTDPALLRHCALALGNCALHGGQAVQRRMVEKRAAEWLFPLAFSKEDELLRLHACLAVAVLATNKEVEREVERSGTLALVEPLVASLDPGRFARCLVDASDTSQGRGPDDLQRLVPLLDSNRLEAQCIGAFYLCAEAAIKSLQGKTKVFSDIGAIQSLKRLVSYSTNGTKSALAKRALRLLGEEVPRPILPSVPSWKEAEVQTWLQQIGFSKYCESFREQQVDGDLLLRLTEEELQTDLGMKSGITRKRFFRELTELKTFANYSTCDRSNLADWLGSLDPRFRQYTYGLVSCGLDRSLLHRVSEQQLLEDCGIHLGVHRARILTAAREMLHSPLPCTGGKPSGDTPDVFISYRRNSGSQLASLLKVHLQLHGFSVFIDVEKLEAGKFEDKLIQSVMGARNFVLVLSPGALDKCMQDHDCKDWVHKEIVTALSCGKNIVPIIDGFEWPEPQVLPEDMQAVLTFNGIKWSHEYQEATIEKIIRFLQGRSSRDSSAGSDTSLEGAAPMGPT", "assay": "blocking NAD cleavage by SARM1 SAM-TIR – cell lysate, NAD-Glo luminescence (AID 1508614;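 active = compound whose remaining NAD level is above about 45 nM, limit read from the data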)", "conditions": "SAM-TIR HEK293T lysate NADase, at 1 µM, stronger effect = higher value"}, "[3]": {"assay": "growth inhibition, single agent or in combination, cell-based, chromothripsis tumors, cisplatin or BGB combos (AID 1671449; in the data active = inhibition above about 80%;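 also: cells exposed for 96 hours; 0% = vehicle DMSO and 100% = killing by high DMSO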)", "conditions": "LFS_MB_P medulloblastoma cells"}, "[4]": {"assay": "growth inhibition, single agent and combos, cell-based, chromothripsis tumors, cisplatin or BGB combos (AID 1671450; in the data active = inhibition above about 80%;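 also: cells exposed to compound for four days; 0% = vehicle DMSO and 100% = cell killing by high DMSO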)", "conditions": "HDN33 neuroblastoma cells, stronger effect = higher value"}, "[5]": {"assay": "growth inhibition, single agents and combos, ICB984, cell-based, cisplatin or BGB combos, synergistic combos for chromothripsis tumors (AID 1671451; call rule not given here;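 also: cells exposed for 96 hours before readout; 0% = vehicle DMSO and 100% = killing by high DMSO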)", "conditions": "ICB984 medulloblastoma cells, drug combinations, stronger effect = higher value"}, "[6]": {"assay": "growth inhibition, single agents and combos, HTB85, cell-based, BGB or cisplatin IC20 combos, synergistic combos for chromothripsis tumors (AID 1671453; in the data active = inhibition above about 80%;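 also: cells exposed for 96 hours before readout; 0% = vehicle DMSO and 100% = high DMSO killing control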)", "conditions": "HTB85 osteosarcoma cells, drug combinations, stronger effect = higher value"}, "[7]": {"assay": "growth inhibition, MDA-MB-436, cell-based, BGB or cisplatin combos, synergistic combos for chromothripsis tumors (AID 1671458; call rule not given here;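 also: cells exposed for 96 hours; 0% = vehicle DMSO and 100% = killing by high DMSO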)", "conditions": "MDA-MB-436 breast carcinoma growth inhibition, drug combinations, stronger effect = higher value"}}, "note": "Activity calls are given as the source filed them.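 The calls were made as follows, unless noted: active = normalized viability below 100% at a tested concentration; inactive = the rest.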"}
{"smiles": "O=C(CCCCCCC(=O)Nc1ccccc1)NO", "values": [{"measurement": "viability", "setting": "[1]; at 0.0195 µM, OCI-C5x cells, with rucaparib 10 µM, 100% = cells with rucaparib alone", "result": "111% (inactive)"}, {"measurement": "viability", "setting": "[1]; at 0.0195 µM, OCI-C5x cells, without rucaparib", "result": "114% (inactive)"}, {"measurement": "viability", "setting": "[1]; at 0.0195 µM, OCI-P5x cells, with rucaparib 20 µM, 100% = cells with rucaparib alone", "result": "112% (inactive)"}, {"measurement": "viability", "setting": "[1]; at 0.0195 µM, OCI-P5x cells, without rucaparib", "result": "93.3% (active)"}, {"measurement": "viability", "setting": "[1]; at 0.0781 µM, OCI-C5x cells, with rucaparib 10 µM, 100% = cells with rucaparib alone", "result": "110% (inactive)"}, {"measurement": "viability", "setting": "[1]; at 0.0781 µM, OCI-C5x cells, without rucaparib", "result": "108% (inactive)"}, {"measurement": "viability", "setting": "[1]; at 0.0781 µM, OCI-P5x cells, with rucaparib 20 µM, 100% = cells with rucaparib alone", "result": "96.2% (active)"}, {"measurement": "viability", "setting": "[1]; at 0.0781 µM, OCI-P5x cells, without rucaparib", "result": "83% (active)"}, {"measurement": "viability", "setting": "[1]; at 0.313 µM, OCI-C5x cells, with rucaparib 10 µM, 100% = cells with rucaparib alone", "result": "57.7% (active)"}, {"measurement": "viability", "setting": "[1]; at 0.313 µM, OCI-C5x cells, without rucaparib", "result": "57.4% (active)"}, {"measurement": "viability", "setting": "[1]; at 0.313 µM, OCI-P5x cells, with rucaparib 20 µM, 100% = cells with rucaparib alone", "result": "61.2% (active)"}, {"measurement": "viability", "setting": "[1]; at 0.313 µM, OCI-P5x cells, without rucaparib", "result": "46.1% (active)"}, {"measurement": "viability", "setting": "[1]; at 1.25 µM, OCI-C5x cells, with rucaparib 10 µM, 100% = cells with rucaparib alone", "result": "73.9% (active)"}, {"measurement": "viability", "setting": "[1]; at 1.25 µM, OCI-C5x cells, without rucaparib", "result": "52.8% (active)"}, {"measurement": "viability", "setting": "[1]; at 1.25 µM, OCI-P5x cells, with rucaparib 20 µM, 100% = cells with rucaparib alone", "result": "65.9% (active)"}, {"measurement": "viability", "setting": "[1]; at 1.25 µM, OCI-P5x cells, without rucaparib", "result": "55.9% (active)"}, {"measurement": "viability", "setting": "[1]; at 5 µM, OCI-C5x cells, with rucaparib 10 µM, 100% = cells with rucaparib alone", "result": "8.43% (active)"}, {"measurement": "viability", "setting": "[1]; at 5 µM, OCI-C5x cells, without rucaparib", "result": "7.74% (active)"}, {"measurement": "viability", "setting": "[1]; at 5 µM, OCI-P5x cells, with rucaparib 20 µM, 100% = cells with rucaparib alone", "result": "8.03% (active)"}, {"measurement": "viability", "setting": "[1]; at 5 µM, OCI-P5x cells, without rucaparib", "result": "14.8% (active)"}, {"measurement": "remaining NAD", "setting": "[2]", "result": "10 nM (inactive)"}, {"measurement": "inhibition", "setting": "[3]; at 0.5 µM, stronger effect = higher value", "result": "76.8% (inactive)"}, {"measurement": "inhibition", "setting": "[3]; measured here: combination with BGB IC20, at 0.005 µM", "result": -24, "unit": "%"}, {"measurement": "inhibition", "setting": "[3]; measured here: combination with BGB IC40, at 0.005 µM", "result": -25.1, "unit": "%"}, {"measurement": "inhibition", "setting": "[3]; measured here: combination with BGB IC40, at 0.05 µM", "result": -21.7, "unit": "%"}, {"measurement": "inhibition", "setting": "[3]; measured here: combination with cisplatin, at 0.5 µM, stronger effect = higher value", "result": 48.5, "unit": "%"}, {"measurement": "inhibition", "setting": "[3]; measured here: combination with cisplatin, at 5 µM, stronger effect = higher value", "result": 107, "unit": "%"}, {"measurement": "inhibition", "setting": "[4]; BGB combo, at 5 µM", "result": 92.3, "unit": "%"}, {"measurement": "inhibition", "setting": "[4]; at 0.5 µM", "result": "20.4% (inactive)"}, {"measurement": "inhibition", "setting": "[4]; cisplatin combo, at 5 µM", "result": 98, "unit": "%"}, {"measurement": "inhibition", "setting": "[4]; measured here: with BGB IC20 combination, at 0.5 µM", "result": 5.45, "unit": "%"}, {"measurement": "inhibition", "setting": "[4]; measured here: with cisplatin IC20 combination, at 0.5 µM", "result": 18.5, "unit": "%"}, {"measurement": "inhibition", "setting": "[4]; single agent, at 5 µM", "result": 96.3, "unit": "%"}, {"measurement": "inhibition", "setting": "[5]; BGB IC20 combo, at 0.005 µM", "result": -9.97, "unit": "%"}, {"measurement": "inhibition", "setting": "[5]; BGB IC40 combo, at 0.005 µM", "result": -34, "unit": "%"}, {"measurement": "inhibition", "setting": "[5]; BGB IC40 combo, at 0.05 µM", "result": 71.5, "unit": "%"}, {"measurement": "inhibition", "setting": "[5]; at 0.5 µM", "result": "-21.1% (inactive)"}, {"measurement": "inhibition", "setting": "[5]; cisplatin combo, at 0.05 µM", "result": 70.7, "unit": "%"}, {"measurement": "inhibition", "setting": "[5]; cisplatin combo, at 0.5 µM", "result": -19.8, "unit": "%"}, {"measurement": "inhibition", "setting": "[5]; cisplatin combo, at 5 µM", "result": -86.6, "unit": "%"}, {"measurement": "inhibition", "setting": "[5]; measured here: 5 uM single agent, at 5 µM", "result": -52.1, "unit": "%"}, {"measurement": "inhibition", "setting": "[6]; at 0.5 µM", "result": "1.09% (inactive)"}, {"measurement": "inhibition", "setting": "[6]; measured here: with BGB IC20, at 0.5 µM", "result": -18.4, "unit": "%"}, {"measurement": "inhibition", "setting": "[6]; measured here: with BGB IC20, at 5 µM", "result": 80.9, "unit": "%"}, {"measurement": "inhibition", "setting": "[6]; measured here: with cisplatin IC20, at 0.5 µM", "result": 21.1, "unit": "%"}, {"measurement": "inhibition", "setting": "[6]; measured here: with cisplatin IC20, at 5 µM", "result": 89.9, "unit": "%"}, {"measurement": "inhibition", "setting": "[6]; single agent, at 5 µM", "result": 87.5, "unit": "%"}, {"measurement": "inhibition", "setting": "[7]; at 0.5 µM", "result": "-18.9% (inactive)"}, {"measurement": "inhibition", "setting": "[7]; measured here: BGB combination, at 0.5 µM", "result": -38.5, "unit": "%"}, {"measurement": "inhibition", "setting": "[7]; measured here: BGB combination, at 5 µM", "result": 32, "unit": "%"}, {"measurement": "inhibition", "setting": "[7]; measured here: cisplatin combination, at 0.5 µM", "result": -20.9, "unit": "%"}, {"measurement": "inhibition", "setting": "[7]; measured here: cisplatin combination, at 5 µM", "result": 36.6, "unit": "%"}]}
